Assay results reported in PubChem BioAssay (NCATS).
Records with an inconclusive call do not appear. Active and inactive are the calls of the source. Calls follow the shape of the dose curve; as a rule, active = well fitted curve in the direction sought with a large enough effect; inconclusive = small, poorly fitted or top-dose-only effect, or another doubt; inactive = no such curve, though single readings can be large; an effect the other way counts as inactive or inconclusive.

How the values were obtained:
NIH3T3 = assay: qHTS assay to identify novel small-molecules to repurpose for Merkel cell carcinoma treatment (AID 1296009); conditions: MCC and control cell lines, CellTiter-Glo viability, 72 h; series mostly up to 44.8 µM; also: nearly all actives have a fitted effect of over 60% in size
Summary of the method: (§1)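 qHTS format: cells treated with library compounds in DMSO across 8 (NPC) or 11 (MIPE) concentrations. Readout after 72 hr at 37 degree celsius was CellTiter-Glo luminescence.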

UISO = assay: as above; conditions: MCC and control cell lines, CellTiter-Glo viability, 72 h; series mostly up to 46 µM
Summary of the method: as §1

WaGa = assay: as above; conditions: MCC and control cell lines, CellTiter-Glo viability, 72 h; series mostly up to 46 µM
Summary of the method: as §1

C33A = assay: Primary qHTS to identify gynecologic anti-cancer compounds using libraries of approved drugs and bioactive compounds (AID 1345084); conditions: Gynecologic cancer cell panel viability, ATPlite luminescence, 48 h; series mostly up to 57.5 µM; also: nearly all actives have a fitted effect of over 55% in size
Summary of the method: (§2)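 Cell viability after 48 h drug treatment, ATPlite luminescence readout; five doses.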

CAOV3 = assay: as above; conditions: Gynecologic cancer cell panel viability, ATPlite luminescence, 48 h; series mostly up to 57.5 µM
Summary of the method: as §2

CASKI = assay: as above; conditions: Gynecologic cancer cell panel viability, ATPlite luminescence, 48 h; series mostly up to 57.5 µM
Summary of the method: as §2

Es-2 = assay: as above; conditions: Gynecologic cancer cell panel viability, ATPlite luminescence, 48 h; series mostly up to 57.5 µM
Summary of the method: as §2

HeLa = assay: as above; conditions: Gynecologic cancer cell panel viability, ATPlite luminescence, 48 h; series mostly up to 57.5 µM
Summary of the method: as §2

Hek293T = assay: as above; conditions: Gynecologic cancer cell panel viability, ATPlite luminescence, 48 h, control line for the selectivity index; series mostly up to 57.5 µM
Summary of the method: as §2

JEG-3 = assay: as above; conditions: Gynecologic cancer cell panel viability, ATPlite luminescence, 48 h; series mostly up to 57.5 µM
Summary of the method: as §2

OV90 = assay: as above; conditions: Gynecologic cancer cell panel viability, ATPlite luminescence, 48 h; series mostly up to 57.5 µM
Summary of the method: as §2

PA-1 = assay: as above; conditions: Gynecologic cancer cell panel viability, ATPlite luminescence, 48 h; series mostly up to 57.5 µM
Summary of the method: as §2

SKOV3 = assay: as above; conditions: Gynecologic cancer cell panel viability, ATPlite luminescence, 48 h; series mostly up to 57.5 µM
Summary of the method: as §2

Tov-21-G = assay: as above; conditions: Gynecologic cancer cell panel viability, ATPlite luminescence, 48 h; series mostly up to 57.5 µM
Summary of the method: as §2

Tov112D = assay: as above; conditions: Gynecologic cancer cell panel viability, ATPlite luminescence, 48 h; series mostly up to 57.5 µM
Summary of the method: as §2

[1] = Drug repurposing screens with cells derived from glioblastoma tumor samples (AID 1345199); conditions: GBM patient neurospheres viability, ATP luminescence, 48 h; also: nearly all actives have a fitted effect of over 40% in size
Summary of the method: (§3)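 Four patient lines of CD133+ GBM neurospheres were screened at several concentrations; hits were retested in those lines plus three slower-growing GBM lines, using 48-hour treatment and ATP-based viability.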

astro = assay: as above; conditions: viability, ATP luminescence, 48 h; series mostly up to 45.9 µM
Summary of the method: as §3

[2] = at 46.1 µM (top of the series), tumour line C
[3] = at 45.9 µM (top of the series), tumour line B
[4] = at 45.9 µM (top of the series), tumour line D
[5] = at 20 µM (top of the series), tumour line C
[6] = at 21.2 µM (top of the series), tumour line B
[7] = at 21.2 µM (top of the series), tumour line D
[8] = at 46 µM (top of the series), tumour line A
% is scaled to controls: 0 for no effect and ±100 for the full control effect; potency is read from the fitted curve at half-maximal effect.

CN1CCC(=C2c3ccccc3CC(=O)c3sccc32)CC1
active: Potency (WaGa) 29.9 µM | Potency ([1]; tumour line A) 14.1 µM | Potency ([1]; tumour line D) 12.6 µM
inactive: outcome (NIH3T3) | Potency (UISO) | Potency (C33A) | Potency (CAOV3) | Potency (CASKI) | Potency (Es-2) | Potency (HeLa) | Potency (Hek293T) | Potency (JEG-3) | Potency (OV90) | Potency (PA-1) | Potency (SKOV3) | Potency (Tov-21-G) | Potency (Tov112D) | activity, negative = cell killing [1, 2] -13.4%

CN1CCN(C2=Nc3cc(Cl)ccc3Nc3ccccc32)CC1
active: Potency (SKOV3) 31.6 µM | Potency ([1]; tumour line A) 11.2 µM | Potency ([1]; tumour line D) 35.5 µM
inactive: outcome (NIH3T3) | Potency (UISO) | Potency (WaGa) | Potency (C33A) | Potency (CASKI) | Potency (Es-2) | Potency (HeLa) | Potency (Hek293T) | Potency (JEG-3) | Potency (Tov-21-G) | Potency (Tov112D) | activity, negative = cell killing [1, 2] 1.71%

NCCc1cnc[nH]1
inactive: outcome (NIH3T3) | Potency (UISO) | Potency (WaGa) | Potency (C33A) | Potency (CASKI) | Potency (Es-2) | Potency (HeLa) | Potency (Hek293T) | Potency (JEG-3) | Potency (OV90) | Potency (PA-1) | Potency (SKOV3) | Potency (Tov-21-G) | Potency (Tov112D) | activity, negative = cell killing [1, 3] 27.7% | activity, negative = cell killing [1, 4] 2.11% | activity, negative = cell killing [1, 2] 0.797% | Potency (astro)

O=C(CCCN1CCC(O)(c2ccc(Cl)cc2)CC1)c1ccc(F)cc1
inactive: outcome (NIH3T3) | Potency (UISO) | Potency (WaGa) | Potency (C33A) | Potency (CASKI) | Potency (Es-2) | Potency (HeLa) | Potency (Hek293T) | Potency (JEG-3) | Potency (Tov112D) | activity, negative = cell killing [1, 2] -10.7%
active: Potency ([1]; tumour line A) 11.2 µM | Potency ([1]; tumour line D) 15.8 µM

COc1cc2nc(N(C)CCCNC(=O)C3CCCO3)nc(N)c2cc1OC (stereo unspecified)
inactive: outcome (NIH3T3) | Potency (UISO) | Potency (WaGa) | Potency (C33A) | Potency (CASKI) | Potency (Es-2) | Potency (HeLa) | Potency (Hek293T) | Potency (JEG-3) | Potency (OV90) | Potency (PA-1) | Potency (SKOV3) | Potency (Tov-21-G) | Potency (Tov112D) | activity, negative = cell killing [1, 5] -6.33% | activity, negative = cell killing [1, 6] -6.29% | activity, negative = cell killing [1, 7] 7.29% | Potency (astro)

CN(CCOc1ccc(NS(C)(=O)=O)cc1)CCc1ccc(NS(C)(=O)=O)cc1
inactive: outcome (NIH3T3) | Potency (UISO) | Potency (WaGa) | Potency (C33A) | Potency (CAOV3) | Potency (CASKI) | Potency (Es-2) | Potency (HeLa) | Potency (Hek293T) | Potency (JEG-3) | Potency (OV90) | Potency (PA-1) | Potency (SKOV3) | Potency (Tov-21-G) | Potency (Tov112D) | activity, negative = cell killing [1, 3] -5.75% | activity, negative = cell killing [1, 4] -4.11% | activity, negative = cell killing [1, 2] 4.34% | Potency (astro)

Clc1ccc2nsnc2c1NC1=NCCN1
inactive: outcome (NIH3T3) | Potency (UISO) | Potency (WaGa) | Potency (C33A) | Potency (CASKI) | Potency (Es-2) | Potency (HeLa) | Potency (Hek293T) | Potency (JEG-3) | Potency (OV90) | Potency (PA-1) | Potency (SKOV3) | Potency (Tov-21-G) | Potency (Tov112D) | activity, negative = cell killing [1, 3] -9.87% | activity, negative = cell killing [1, 4] 1.91% | activity, negative = cell killing [1, 2] 8.38% | Potency (astro)

CC(=O)OCC(CCn1cnc2cnc(N)nc21)COC(C)=O
inactive: outcome (NIH3T3) | Potency (UISO) | Potency (WaGa) | Potency (C33A) | Potency (CASKI) | Potency (Es-2) | Potency (HeLa) | Potency (Hek293T) | Potency (JEG-3) | Potency (OV90) | Potency (PA-1) | Potency (SKOV3) | Potency (Tov-21-G) | Potency (Tov112D) | activity, negative = cell killing [1, 3] -16.1% | activity, negative = cell killing [1, 4] -3.4% | activity, negative = cell killing [1, 8] -17.2% | activity, negative = cell killing [1, 2] -0.294%

CC1(C)O[C@H]2CC(=O)OC[C@]23[C@H]2CC[C@@]4(C)[C@H](c5ccoc5)OC(=O)[C@H]5O[C@]54[C@]2(C)C(=O)C[C@@H]13
inactive: outcome (NIH3T3) | Potency (UISO) | Potency (WaGa) | Potency (C33A) | Potency (CASKI) | Potency (Es-2) | Potency (HeLa) | Potency (Hek293T) | Potency (JEG-3) | Potency (OV90) | Potency (PA-1) | Potency (SKOV3) | Potency (Tov-21-G) | Potency (Tov112D) | activity, negative = cell killing [1, 3] -1.56% | activity, negative = cell killing [1, 4] -7.18% | activity, negative = cell killing [1, 8] -18.9% | activity, negative = cell killing [1, 2] 3.51%

CN1CCC(=C2c3ccccc3C=Cc3ccccc32)CC1
inactive: outcome (NIH3T3) | Potency (UISO) | Potency (C33A) | Potency (CASKI) | Potency (Es-2) | Potency (HeLa) | Potency (JEG-3) | Potency (PA-1) | Potency (SKOV3) | Potency (Tov-21-G) | Potency (Tov112D) | activity, negative = cell killing [1, 2] -12.4%
active: Potency (WaGa) 26.6 µM | Potency ([1]; tumour line A) 3.55 µM | Potency ([1]; tumour line B) 25.1 µM | Potency ([1]; tumour line D) 20 µM

CCCNCC(O)COc1ccccc1C(=O)CCc1ccccc1 (stereo unspecified)
inactive: Potency (UISO) | Potency (WaGa) | Potency (C33A) | Potency (CAOV3) | Potency (CASKI) | Potency (Es-2) | Potency (HeLa) | Potency (Hek293T) | Potency (JEG-3) | Potency (PA-1) | Potency (Tov-21-G) | Potency (Tov112D) | activity, negative = cell killing [1, 2] 27.1%
active: Potency ([1]; tumour line A) 7.08 µM

CC(C(=O)O)c1cccc(C(=O)c2ccccc2)c1 (stereo unspecified)
inactive: outcome (NIH3T3) | Potency (UISO) | Potency (WaGa) | Potency (CASKI) | Potency (Es-2) | Potency (HeLa) | Potency (Hek293T) | Potency (JEG-3) | Potency (OV90) | Potency (PA-1) | Potency (Tov-21-G) | Potency (Tov112D) | activity, negative = cell killing [1, 3] -12.8% | activity, negative = cell killing [1, 4] -8.28% | activity, negative = cell killing [1, 8] -32% | activity, negative = cell killing [1, 2] 2.51% | Potency (astro)

COc1nc(C)nc(Cl)c1NC1=NCCN1
inactive: Potency (UISO) | Potency (WaGa) | Potency (C33A) | Potency (CAOV3) | Potency (CASKI) | Potency (Es-2) | Potency (HeLa) | Potency (Hek293T) | Potency (JEG-3) | Potency (OV90) | Potency (PA-1) | Potency (SKOV3) | Potency (Tov-21-G) | Potency (Tov112D) | activity, negative = cell killing [1, 5] -9.78% | activity, negative = cell killing [1, 6] -2.98% | activity, negative = cell killing [1, 7] 12.8% | activity, negative = cell killing ([1]; at 21.3 µM (top of the series), tumour line A) -26.5% | Potency (astro)
